This note sets out measurements from PubChem BioAssay (NCATS).

Records with an inconclusive call do not appear. Calls of active or inactive are those of the source. Calls follow the shape of the dose curve; as a rule, active = well fitted inhibition curve with a large enough effect; inconclusive = small, poorly fitted or top-dose-only effect; inactive = no such curve, though single readings can be large or run the other way.
Potency is read from the fitted curve at half-maximal effect.

A short description of this assay: qHTS to identify inhibitors of the type 1 interferon - major histocompatibility complex class I in skeletal muscle: primary screen against the NCATS Mechanism Interrogation Plate v5.0 (MIPE) Libary (AID 1347411). Also: nearly all actives have a fitted effect of over 65% in size.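 As to activity change, negative = inhibition: plate controls were vehicle for no effect and reference inhibitor for full effect.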 The following applies: iHSKM cells + IFN-b, HiBiT-tagged MHC-I luminescence, 24 h; series mostly up to 45.8 µM; activity change, negative = inhibition: at the top concentration. The method in brief: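 Immortalized human C25cl48 myoblasts with HiBit knocked into endogenous HLA-B*08:01 were stimulated with 4.0 ng/ml IFN-beta and exposed to compounds (11-point 1:3 titration, top 46 uM final) for 24 hrs at 37 C; HiBiT lytic luminescence measured.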
A general note: Quantitative high-throughput screening tests each substance at several concentrations.
With `CCNC1(C(N)=O)CCN(c2ncnc3c2nc(-c2ccccc2Cl)n3-c2ccc(Cl)cc2)CC1`, the “activity change, negative = inhibition” value is -96.7% (inactive).

Regarding `COc1ccc(CNc2nc(N(CCO)CCO)nc3c2ncn3C(C)C)cc1`, the Potency was 4.66 µM (active). For the molecule `COc1cccc(-c2cc(F)ccc2C2Cc3nc(N)nc(C)c3C(=O)N2)n1` (configuration not stated), the Potency is 0.0587 µM (active).

Take `COC(=O)Nc1cc(Nc2cc(NC3CC3)c3ncc(C#N)n3n2)c(Cl)c(N2CCN(C)CC2)c1`: the Potency was 4.66 µM (active). Regarding `Nc1nccc(-c2c(-c3ccc(F)cc3)ncn2C2CCCCC2)n1`, the “activity change, negative = inhibition” value was -14.6% (inactive). As to `Cc1cc2c(F)c(Oc3ncnn4cc(OCC(C)OC(=O)C(C)N)c(C)c34)ccc2[nH]1` (configuration not stated), the “activity change, negative = inhibition” value was -30% (inactive). Consider `COc1cccc(OCCCN)c1-c1cc(Nc2cnc(C#N)cn2)n[nH]1`, for which the Potency was 6.58 µM (active). Regarding `CN(C)N(C)C(=O)[C@@]1(Cc2ccccc2)CCCN(C(=O)[C@@H](Cc2c[nH]c3ccccc23)NC(=O)C(C)(C)N)C1`, the “activity change, negative = inhibition” value is 5.14% (inactive). Consider `CC1(C)CN(C(=O)c2ccc(-c3cccc4nc(NC(=O)C5CC5)nn34)cc2)C1`, for which the Potency is 4.15 µM (active). Regarding `Cc1[nH]c(/C=C2\C(=O)Nc3ccc(F)cc32)c(C)c1C(=O)NCCN1CCCC1`, the Potency was 10.2 µM (active). Turning to `CCN(c1cc(-c2ccc(CN3CCOCC3)cc2)cc(C(=O)NCc2c(C)cc(C)[nH]c2=O)c1C)C1CCOCC1`, the “activity change, negative = inhibition” value was -69.9% (inactive).

For `NCCOc1cc(C(=O)Nc2cc(OCCN)c3ccccc3n2)nc(C(=O)Nc2cc(OCCN)c3ccccc3n2)c1`, the “activity change, negative = inhibition” value was -29.7% (inactive).

`Cc1cc(C(=O)Nc2cc(Nc3ccc4c(/C=C/c5ccccn5)n[nH]c4c3)ccc2F)n(C)n1`: the Potency was 29.4 µM (active). Consider `Cc1nnc(C[C@@H]2C=C(c3ccc(Cl)cc3)c3ccccc3-n3c(C)nnc32)o1`, for which the “activity change, negative = inhibition” value is -34.9% (inactive). Same read-out and setting: then `COc1ccc(-c2c(C)nn3c(NCCN4CCOCC4)cc(C)nc23)cc1OC`, with -22.4% (inactive). On the same count and under the same terms, then `CS(=O)(=O)Nc1cc2occ(NC=O)c(=O)c2cc1Oc1ccccc1`, with -24.7% (inactive); and `FC(F)(F)c1ccc(/C=C/c2nc(COc3ccc(CCCCn4ccnn4)cc3)co2)cc1`, with -19.1% (inactive).
